Screening data deposited in PubChem BioAssay by several laboratories.
Compounds with a hit are over-represented: about 2% of the library has one in this group of screens.
PKA-R2B act: activators of PKA-R2B holoenzyme, primary screen, biochemical, fluorescence polarization, Cy5-IP20, human. cAMP-dependent protein kinase catalytic subunit beta (Homo sapiens) + cAMP-dependent …. PKA-R2B holoenzyme dissociation; R2B truncated from residue 108, S112A mutant; 0% DMSO only, 100% 113 µM cGMP. activation, % at 11.4 µM. actives 0.079% (n = 340,000);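 active = activation above a cutoff set at the mean over all compounds plus 3 SD, cut at about 18% in these data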;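 also: higher means more holoenzyme dissociation and a rise in polarization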
Target sequence (P31323 whole entry, looked up, other chains not shown, the tested form may be a part): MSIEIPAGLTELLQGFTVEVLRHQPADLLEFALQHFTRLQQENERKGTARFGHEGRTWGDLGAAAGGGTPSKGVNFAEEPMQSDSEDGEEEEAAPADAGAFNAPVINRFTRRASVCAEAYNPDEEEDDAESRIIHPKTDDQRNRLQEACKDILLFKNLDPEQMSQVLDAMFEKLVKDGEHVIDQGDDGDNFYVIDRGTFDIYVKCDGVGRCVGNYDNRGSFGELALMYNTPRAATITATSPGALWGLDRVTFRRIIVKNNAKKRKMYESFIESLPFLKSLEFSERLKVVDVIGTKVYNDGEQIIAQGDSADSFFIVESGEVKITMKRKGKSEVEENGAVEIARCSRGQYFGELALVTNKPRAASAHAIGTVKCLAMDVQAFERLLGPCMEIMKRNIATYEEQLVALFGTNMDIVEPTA
bovine MsrA act: bovine MsrA enzyme activators, primary screen, biochemical, absorbance, HTS. Methionine sulfoxide reductase A (Bos taurus). purified bovine MsrA, absorbance read-out. activation, % at 10.6 µM. actives 0.3% (n = 360,000). AID 602163, 2012; in the data active = activation above about 7.5%;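 also: 0% = vehicle and 100% = reference activator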
PKA-R1A activ: activators of PKA-R1A holoenzyme, primary screen, biochemical, fluorescence polarization, Cy5-IP20, bovine R1A, mouse PKAc | cAMP-dependent protein kinase type I-alpha regulatory subunit (Bos taurus) + … | actives 0.083% (n = 340,000) | PKA-R1A dissociation; scaled: DMSO 0%, 113 µM cGMP 100% | AID 504707, 2011 | activation, % at 11.4 µM;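 active = percent activation above the mean of all tested compounds plus 3 SD, cut at about 19% in these data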;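 also: higher means more PKAc released from R1A so a rise in polarization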
MsrA inh: bovine MsrA enzyme inhibitors, primary screen, biochemical, absorbance, HTS; purified bovine MsrA, absorbance read-out; actives 0.75% (n = 360,000); inhibition, % at 15.5 µM; Methionine sulfoxide reductase A (Bos taurus); in the data active = inhibition above about 4.5%;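 also: 0% = vehicle wells with enzyme and 100% = reference inhibitor wells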
Mot1-301 SUMO: yeast Mot1-301 growth rescue at high temperature, primary screen, SUMOylation pathway inhibitor project, S. cerevisiae, ATP luminescence, 38.5C; actives 1% (n = 320,000); growth rescue, % at 18.8 µM; S. cerevisiae Mot1-301 growth rescue; percent above DMSO median, 100 means doubled;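 active = every valid replicate shows activation above 250% relative to neutral control wells; inactive = the rest, any valid replicate at or below 250%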;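 also: OY570 slx delta 5 strain wells were the positive control but not used for scaling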
Yeast Mot1 SUMO: growth restoration of Mot1-301 yeast on galactose, dose response, SUMO pathway inhibitor project, whole organism, S. cerevisiae, ATP luminescence, cherry-picked samples. shares compounds with Mot1-301 SUMO. S. cerevisiae Mot1-301 galactose growth, 24 h; -100 = growth of slx-deleted rescue strain. growth activity, percent, % at 42 µM. 2,300 tested, under 10 active. AID 493004, 2010;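 active = Signal drops as the depositor expects, and the fitted half-maximal dose is no more than ten times the top valid tested dose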;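 also: more negative values mean stronger growth rescue toward the control strain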
* marks the source's active call; other numbers are inactive results; . = no result given; + = active, no number; [ ] = remark or other dose.

SMILES	PKA-R2B act	bovine MsrA act	PKA-R1A activ	MsrA inh	Mot1-301 SUMO	Yeast Mot1 SUMO
Cc1ccc(NC(=S)NC(NC(=O)c2ccccc2C)C(Cl)(Cl)Cl)c(C)c1 (stereo unspecified)	-12	-1	-1	0	627*	0
CC[N+](CC)=N/N=C1\C=CC[N+]([O-])=C1	.	-4	.	1	.	.
O=C(CCCc1nc(-c2ccc(Cl)cc2)no1)NC1CCCCC1	6	-2	-6	0	861*	1
COC(=O)[C@]12C[C@H](CC(=O)N3CCOCC3)C(=O)N(Cc3ccc4c(c3)OCO4)C1=C[C@H](COCc1ccccc1)O[C@@H]2C	.	.	.	1	.	.
Cc1ccccc1Cn1cc(NC(=O)c2cc3nc(-c4ccco4)cc(C(F)(F)F)n3n2)cn1	10	1	4	1	360*	0
C#CCN1CC(COCCCC)Oc2cccc(Oc3ccc(C(C)(C)C)c(C)c3)c2S1(=O)=O (stereo unspecified)	.	.	.	0	.	.
O=C(COC(=O)c1cccc(Br)c1)Nc1ccc2[nH]c(=O)[nH]c2c1	-1	-2	-3	1	510*	0
COCC(C)n1c(C)cc(C(=O)CSc2ccc(NC(C)=O)cc2)c1C (stereo unspecified)	-4	-2	0	1	+	0
CCCCn1c(N)c(N(CC(C)C)C(=O)CC(NC(=O)c2ccccc2Cl)c2ccccc2)c(=O)[nH]c1=O (stereo unspecified)	2	-7	-2	0	.	.
CCN(C(=O)COC(=O)c1cc([N+](=O)[O-])ccc1N1CCOCC1)C1CCCCC1	5	-3	-2	3	538*	1
COc1ccc(N2CCN(C(c3cccs3)C(C)NS(C)(=O)=O)CC2)cc1 (stereo unspecified)	-6	-2	-11	2	379*	1
CCn1c(SCc2nc3ccccc3s2)nnc1-c1ccccc1	1	-2	3	-1	371*	-1
CCN(CC)S(=O)(=O)c1ccc(C(=O)NCCc2cc3c(OC)ccc(OC)c3[nH]c2=O)cc1	6	-7	-5	0	438*	0
S=C1NC2(CCCCC2)Cc2ccccc21	-15	-14	4	0	4	.
N#Cc1ccc2c(=O)n(-c3ccccc3)sc2c1	2	5	-9	-1	.	.
OCC[C@@H]1C[C@H](O)[C@@H](O)[C@@]2(OCCc3cc(C(F)(F)F)ccc32)O1	.	.	.	0	.	.
O=C(COC(=O)CNC(=O)c1ccc(Cl)cc1)Nc1ncc(C(F)(F)F)cc1Cl	6	-3	-11	2	596*	0
CCn1c2ccccc2c2nc3ccccc3nc21	-3	-2	-6	.	-12	.
COc1cc(C(=O)O)ccc1O	-6	-2	-3	0	1	.
O=C(N/N=C/C(Cl)=C/c1ccccc1)c1ccccn1	1	-9	2	4	-17	.
Cc1ccc(NC(=O)CC2CS(=O)(=O)CC2CC(=O)Nc2ccc(C)c(C)c2)cc1C (stereo unspecified)	-3	1	-2	1	440*	0
Cc1ccsc1CNC1CCCCC1	-2	-3	0	0	6	.
CCCCOc1ccc(C(O)C(CN2CCOCC2)c2ccccc2)cc1 (stereo unspecified)	3	1	4	0	787*	0
NS(=O)(=O)c1ccc(CCNC(=O)c2ccc([N+](=O)[O-])s2)cc1	-3	3	-4	1	389*	1
COC(=O)C1=C(C)N(Cc2ccccc2C(F)(F)F)C(=NCc2ccc(OC)cc2)NC1CCc1ccccc1 (stereo unspecified)	.	.	.	-1	.	.
SMILES	PKA-R2B act	bovine MsrA act	PKA-R1A activ	MsrA inh	Mot1-301 SUMO	Yeast Mot1 SUMO
S=c1[nH]ncc2ccccc12	7	0	-1	4	-8	.
COC(=O)c1cccc(NC(=O)CN(c2ccc3c(c2)OCO3)S(C)(=O)=O)c1C	5	-5	9	-2	+	1
O=C1C(Cl)=C(NCCCO)C(=O)c2ccccc21	-14	0	-9	1	34	.
CCOC(=O)Nc1sc(=S)n(C)c1C	-5	-3	-8	2	509*	0
Cc1ccc(NC(=O)CSc2nc3cc(C(=O)NCC4CCCO4)ccc3c(=O)n2CC2CCCO2)cc1 (stereo unspecified)	-10	-1	-7	0	.	.
Cc1c(NC(=O)C(C)Sc2nnc(-c3ccccc3)o2)c(=O)n(-c2ccccc2)n1C (stereo unspecified)	2	-11	6	1	373*	0
Cc1c(NC(C)c2cc(Cl)ccc2O)c(=O)n(-c2ccccc2)n1C (stereo unspecified)	-2	-7	-3	-1	455*	1
CC(C)(C)OC(=O)N[C@@H]1C=CC(=O)C1	.	.	.	0	.	.
COc1ccc(/C=C/C(=O)NC(=S)Nc2ccccn2)cc1	-3	-1	4	2	900*	0
CC(=O)N1C[C@@H](CO)[C@@H]2C[C@H]1c1ccccc1N2C	.	.	.	1	.	.
Cc1cnc(=O)[nH]c1SCC(=O)c1ccc(F)cc1	-8	-5	-5	1	436*	0
CCOC(=O)[C@]12CCC=C1N(Cc1ccc(Cl)cc1Cl)C(=O)[C@H](CC(=O)NCc1cccs1)C2	.	-3	.	1	.	.
CCCCCCC12Cc3cc(OC)c(OC)cc3C(O1)C1=C(O2)C(C)(C)CCC1=O (stereo unspecified)	.	.	.	-1	.	.
O=C(Cc1cccs1)N1CCCC(c2nc3c(nnn3Cc3ccc(F)cc3)c(=O)[nH]2)C1 (stereo unspecified)	8	-8	1	3	533*	0
CSc1ccc(Cl)c(C(=O)Nc2ccc(N3CCOCC3)cc2)c1	-1	-6	-7	0	+	0
COC(=O)CSc1ccc(S(=O)(=O)N2CCCCCC2)cc1[N+](=O)[O-]	-2	-2	7	0	520*	1
COC(=O)[C@]12C[C@H](CC(=O)NCCC(C)C)C(=O)N(CCC3=CCCCC3)C1=C[C@H](C(C)(C)C)O[C@@H]2C	.	.	.	0	.	.
